For test [1], the target named is Lysosomal acid glucosylceramidase (Homo sapiens) (UniProt P04062). The test is described as follows: Glucocerebrosidase-p2 (AID 348; in the data active = potency below about 10 µM; also: potency is read from the fitted curve at half-maximal effect). As to conditions: purified GBA, blue fluorogenic substrate, 40 min. A digest of the protocol:
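Normal human glucocerebrosidase (0.2 nM) with blue fluorogenic substrate (80 uM final) in citrate/phosphate pH 5.9 with 10mM sodium taurocholate, 0.01% tween-20; 40 min RT, NaOH/glycine stop; fluorescence Ex 365/Em 440; AC50 from a titration from 0.6 nM upwards.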

Test [2] can be described thus: AP1 Signaling Pathway (AID 357).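 Also: ME-180 reporter cells stimulated with EGF at its EC50 level; % is scaled to controls: 0 for no effect and ±100 for the full control effect.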 As to conditions: ME-180 AP-1-bla reporter, EGF-induced, beta-lactamase ratio, 5 h; at 7.69 µM (top of the series) unless noted. The method in brief: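 In this screen, ME-180 cells in Opti-MEM with 0.5% dialyzed FBS received EC50 EGF and compound titrations for 5 h. AP-1 reporter beta-lactamase was detected via CCF4 ratio, giving AC50 for positive and negative modulators.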

Test [3] in a line: NFAT Signaling Pathway (AID 444).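 Also: carbachol stimulus at about its EC50 of 1 µM final; % is scaled to controls: 0 for no effect and ±100 for the full control effect.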 As to conditions: Jurkat NFAT-bla M1, carbachol, beta-lactamase ratio, 5 h; at 7.69 µM (top of the series) unless noted. The method in brief: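 Jurkat cells with NFAT-driven β-lactamase reporter and co-expressed M1 receptor, stimulated with carbachol (final 1 uM, ~EC50), compound titration, 5 h at 37 °C. CCF4 loaded 1 h at RT; 460/530 nm ratio gave %activity and AC50.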

A short description of test [4]: Stat Signaling Pathway (AID 446).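 Also: ME-180 cervical cancer cells given 40 pM IL-6 alongside compound; SIE-controlled beta-lactamase reporter measured as 460/530 nm FRET emission ratio; % is scaled to controls: 0 for no effect and ±100 for the full control effect.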 The conditions noted are these: ME-180 (cervical carcinoma) SIE beta-lactamase reporter, IL-6 stimulated, 5 h; at 7.69 µM (top of the series) unless noted. The method in brief: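 Emission at 460 and 530 nm (excitation 405 nm) reports SIE-controlled beta-lactamase in ME-180 cells. Cells received compound with 40 pM IL-6 for 5 hrs at 37 C; data scaled between 300 pM IL-6 and 125 nM JAK-inhibitor controls.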

The target in test [5] is Glucocorticoid receptor (Homo sapiens) (UniProt P04150). The test is described as follows: GR-GFP Redistribution (AID 450;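 active = compounds whose dose series gives a full or clear partial fitted curve of increased nuclear translocation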; also: potency is read from the fitted curve at half-maximal effect). The conditions noted are these: U2OS GR-GFP nuclear translocation, laser cytometry, 2 h.
Sequence of Glucocorticoid receptor (Homo sapiens) (P04150 whole entry, looked up): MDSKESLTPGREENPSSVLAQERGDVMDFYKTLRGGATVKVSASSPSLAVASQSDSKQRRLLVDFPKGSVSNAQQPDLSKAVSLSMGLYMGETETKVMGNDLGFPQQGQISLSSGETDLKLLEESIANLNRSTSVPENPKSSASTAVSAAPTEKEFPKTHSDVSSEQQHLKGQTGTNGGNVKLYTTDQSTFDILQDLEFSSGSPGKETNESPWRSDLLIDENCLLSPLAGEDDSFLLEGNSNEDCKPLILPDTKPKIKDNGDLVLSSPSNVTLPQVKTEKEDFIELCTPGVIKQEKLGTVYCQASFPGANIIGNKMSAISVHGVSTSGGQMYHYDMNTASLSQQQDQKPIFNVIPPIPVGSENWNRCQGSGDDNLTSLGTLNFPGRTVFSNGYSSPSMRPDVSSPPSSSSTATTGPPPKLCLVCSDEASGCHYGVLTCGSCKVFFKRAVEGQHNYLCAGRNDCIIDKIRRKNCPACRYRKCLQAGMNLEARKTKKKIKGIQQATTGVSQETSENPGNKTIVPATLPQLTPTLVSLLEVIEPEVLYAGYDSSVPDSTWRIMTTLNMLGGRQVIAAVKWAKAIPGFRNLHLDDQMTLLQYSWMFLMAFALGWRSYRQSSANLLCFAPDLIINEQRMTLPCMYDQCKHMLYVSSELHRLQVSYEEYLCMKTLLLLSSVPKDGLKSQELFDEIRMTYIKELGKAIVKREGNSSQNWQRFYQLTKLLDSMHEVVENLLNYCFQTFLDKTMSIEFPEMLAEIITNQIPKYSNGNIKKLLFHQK
For test [6] the target is unchanged. The test is described as follows: GR-EFC Redistribution (AID 451; calls by dose curve; also: potency is read from the fitted curve at half-maximal effect). The conditions noted are these: CHO-K1 GR-EFC translocation, beta-gal luminescence, 2 h. A digest of the protocol:
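CHO-K1 cells expressing nuclear EA and GR-ED fragments of b-gal; compounds titrated up to 46 uM final, 2 h at 37 C. GR nuclear translocation read as complemented b-gal luminescence after 1 h RT detection.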

The target of test [7] is Mitogen-activated protein kinase 10 (Mus musculus) (UniProt Q61831). The test is described as follows: JNK3 AlphaScreen Assay (AID 530).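 Also: kinase came from lysate of stimulated human HepG2 cells; signal reports phosphorylation of biotinylated GST-cJun 1-79 at Ser73 with 10 µM ATP; % is scaled to controls: 0 for no effect and ±100 for the full control effect.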 As to conditions: JNK3 lysate, c-Jun phosphorylation; series mostly up to 57.1 µM. A digest of the protocol: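 HepG2 lysate (IL-1b/TNFa pre-activated) + biotin-GST-cJun 1-79 + anti-pSer73 cJun; cpd titration, 15 min RT; ATP 10 uM start; Tris pH 7.6, MgCl2, DTT, vanadate; beads in EDTA buffer; AlphaScreen.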

Test [8] addresses Cytochrome P450 3A4 (Homo sapiens) (UniProt P08684). The test can be described thus: qHTS Assay for Activators of Cytochrome P450 3A4 (AID 885; active = well fitted curve in the direction sought with a large enough effect; an effect the other way counts as inactive or inconclusive; also: nearly all actives have a fitted effect of over 65% in size). As to conditions: recombinant CYP3A4, Luciferin-PPXE luminescence, 60 min; series mostly up to 57.1 µM. A digest of the protocol:
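Activators are scored by enhanced luminescence from CYP3A4 conversion of luciferin-PPXE (25uM, equal to KM) to luciferin, after 60 min at RT with an NADPH-regenerating system.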
(qHTS replaces the single test concentration by a dilution series.)

A short description of test [9]: Confirmation and Secondary Assay for Modulators of Hemoglobin Beta Chain Splicing at IVS2 654 locus (AID 910; active = well fitted curve in the direction sought with a large enough effect; an effect the other way counts as inactive or inconclusive;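 also: HeLa cells stably carrying EGFP split by mutant beta-globin IVS2-654 intron; % of control where 0% means no effect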). The conditions noted are these: HeLa EGFP-654 splicing reporter, GFP fluorescence, 48 h; series mostly up to 38.3 µM. The method in brief: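 HeLa cells stably expressing EGFP interrupted by β-globin IVS2-654 intron, seeded overnight in Opti-MEM/2% FCS, then treated 2 days at 37 °C. Restored splicing read as total peak GFP intensity per well by laser scanning cytometry (488 nm excitation, 500–520 nm emission); 500 nM antisense PNA as control.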

Test [10] can be described thus: Confirmation and Secondary Assay for Modulators of Hemoglobin Beta Chain Splicing at IVS2 705 locus (AID 930; active = well fitted curve in the direction sought with a large enough effect; an effect the other way counts as inactive or inconclusive;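 also: HeLa cells stably expressing the EGFP-705 splicing reporter; GFP fluorescence per well restored by corrected splicing of the IVS2-705 intron in EGFP; % of control where 0% means no effect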). The conditions noted are these: HeLa EGFP-705 splicing reporter, GFP fluorescence, 48 h; series mostly up to 38.3 µM. The method in brief: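 HeLa IVS2-705 EGFP reporter cells, 500/well, compound 2 d at 37C; correct splicing yields fluorescent EGFP. Control: 500 nM antisense PNA. Read-out: total peak GFP intensity.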

The nature of test [11]: qHTS Assay for Lipid Storage Modulators (AID 1519; calls by dose curve). As to conditions: Drosophila S3 cells, BODIPY lipid droplet/cell ratio, laser cytometry, cells loaded with oleic acid; for activity change, negative = inhibition: at 57.5 µM (top of the series). A digest of the protocol: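 Cells seeded at 5,000 per well were treated with compounds over a concentration series and loaded with oleic acid (400 uM, as added). Lipid droplet fluorescence (488 nm excitation, 500-530 nm channel) was read by laser-scanning cytometry and normalized to 20 uM Triacsin C.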

The nature of test [12]: Primary qHTS for small molecule stabilizers of the endoplasmic reticulum resident proteome: Secreted ER Calcium Modulated Protein (SERCaMP) assay (AID 1508630; active = well fitted curve in the direction sought with a large enough effect; an effect the other way counts as inactive or inconclusive; also: % is scaled to controls: 0 for no effect and ±100 for the full control effect). The conditions noted are these: SH-SY5Y GLuc-SERCaMP (Gaussia luciferase released on ER calcium loss) secretion, thapsigargin, luminescence; series mostly up to 38.4 µM. A digest of the protocol:
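The SH-SY5Y reporter protocol was run at 3 concentrations up to 38.3 uM (primary) or 11 concentrations (follow-up): 16 h compound, 100 nM thapsigargin for 4 h, then extracellular luciferase luminescence.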

Test [13] addresses 3',5'-cyclic-AMP phosphodiesterase 4B (Homo sapiens) (UniProt Q07343). The test can be described thus: qHTS Assay for Inhibitors of PDE-IV (AID 607; active = well fitted activation curve with a large enough effect in the main read-out, with a control signal flat, not every such curve was filed as active; also: % of control where 0% means no effect). The conditions noted are these: HEK293 ACTOne CNG channel cells, membrane potential fluorescence; series mostly up to 22.9 µM. A digest of the protocol: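 The readout is membrane depolarisation from a cAMP-sensing CNG channel, detected with a potential dye at ex 535/em 590. Cells were HEK293-derived (endogenous PDE-IV) at 1000 cells/well, titrated up to 22.9 uM final.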

Test [14] concerns the target Cytochrome P450 1A2 (Homo sapiens) (UniProt P05177). The test is described as follows: p450-cyp1a2 (AID 410; calls by dose curve;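 also: -100% = full effect of reference inhibitor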). The conditions noted are these: recombinant CYP1A2, luciferin-ME demethylation, luminescence; series mostly up to 57 µM. The method in brief: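 20nM CYP1A2, 100uM Luciferin-ME (=Km), 100mM KPO4; cpd 10 min RT; +NADPH regen, 60 min RT; stop/detect 20 min; luminescence. Normalized to furafylline 57 uM = full inhibition.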

[15] abbreviates: measured here: cell count channel max response.
[16] abbreviates: measured here: lipid channel max response.

Here are results for four molecules from PubChem BioAssay (NCATS).

Records with an inconclusive call do not appear. The source made the active and inactive calls. Unless noted, calls follow the shape of the dose curve; as a rule, active = well fitted curve in either direction with a large enough effect (not every such curve was filed as active); inconclusive = small, poorly fitted or top-dose-only effect, or another doubt; inactive = flat fitted curve, though single readings scatter. Bounds are passed on as bounds.

Sequence of Lysosomal acid glucosylceramidase (Homo sapiens) (P04062 whole entry, looked up): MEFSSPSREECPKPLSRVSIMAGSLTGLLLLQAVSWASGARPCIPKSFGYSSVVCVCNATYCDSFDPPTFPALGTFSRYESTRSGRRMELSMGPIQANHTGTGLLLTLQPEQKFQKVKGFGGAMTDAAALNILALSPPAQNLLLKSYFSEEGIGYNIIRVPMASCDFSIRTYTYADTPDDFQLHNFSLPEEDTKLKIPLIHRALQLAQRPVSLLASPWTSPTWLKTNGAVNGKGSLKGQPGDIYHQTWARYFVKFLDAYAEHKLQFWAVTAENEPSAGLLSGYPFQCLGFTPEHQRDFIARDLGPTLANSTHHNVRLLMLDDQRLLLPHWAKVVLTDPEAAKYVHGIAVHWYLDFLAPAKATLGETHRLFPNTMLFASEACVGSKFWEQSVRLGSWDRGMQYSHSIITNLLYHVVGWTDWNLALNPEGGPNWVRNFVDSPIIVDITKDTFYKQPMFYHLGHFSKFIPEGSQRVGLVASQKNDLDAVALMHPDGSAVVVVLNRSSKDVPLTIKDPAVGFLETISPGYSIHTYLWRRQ
Sequence of Cytochrome P450 3A4 (Homo sapiens) (P08684 whole entry, looked up): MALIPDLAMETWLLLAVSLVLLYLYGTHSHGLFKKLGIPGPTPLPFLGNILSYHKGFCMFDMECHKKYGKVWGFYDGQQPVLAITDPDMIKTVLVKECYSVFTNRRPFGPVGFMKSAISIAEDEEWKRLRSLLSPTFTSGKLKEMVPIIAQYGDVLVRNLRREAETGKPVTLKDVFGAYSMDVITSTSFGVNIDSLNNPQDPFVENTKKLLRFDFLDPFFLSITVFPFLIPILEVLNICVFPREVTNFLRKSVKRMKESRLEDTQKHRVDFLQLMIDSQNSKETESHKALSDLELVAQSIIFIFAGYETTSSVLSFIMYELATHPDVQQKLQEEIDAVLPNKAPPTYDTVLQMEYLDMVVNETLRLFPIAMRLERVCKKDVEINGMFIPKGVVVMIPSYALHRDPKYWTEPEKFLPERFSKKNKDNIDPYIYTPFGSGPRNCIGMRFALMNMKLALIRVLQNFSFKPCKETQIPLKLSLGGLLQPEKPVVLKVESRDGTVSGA
Sequence of 3',5'-cyclic-AMP phosphodiesterase 4B (Homo sapiens) (Q07343 whole entry, looked up): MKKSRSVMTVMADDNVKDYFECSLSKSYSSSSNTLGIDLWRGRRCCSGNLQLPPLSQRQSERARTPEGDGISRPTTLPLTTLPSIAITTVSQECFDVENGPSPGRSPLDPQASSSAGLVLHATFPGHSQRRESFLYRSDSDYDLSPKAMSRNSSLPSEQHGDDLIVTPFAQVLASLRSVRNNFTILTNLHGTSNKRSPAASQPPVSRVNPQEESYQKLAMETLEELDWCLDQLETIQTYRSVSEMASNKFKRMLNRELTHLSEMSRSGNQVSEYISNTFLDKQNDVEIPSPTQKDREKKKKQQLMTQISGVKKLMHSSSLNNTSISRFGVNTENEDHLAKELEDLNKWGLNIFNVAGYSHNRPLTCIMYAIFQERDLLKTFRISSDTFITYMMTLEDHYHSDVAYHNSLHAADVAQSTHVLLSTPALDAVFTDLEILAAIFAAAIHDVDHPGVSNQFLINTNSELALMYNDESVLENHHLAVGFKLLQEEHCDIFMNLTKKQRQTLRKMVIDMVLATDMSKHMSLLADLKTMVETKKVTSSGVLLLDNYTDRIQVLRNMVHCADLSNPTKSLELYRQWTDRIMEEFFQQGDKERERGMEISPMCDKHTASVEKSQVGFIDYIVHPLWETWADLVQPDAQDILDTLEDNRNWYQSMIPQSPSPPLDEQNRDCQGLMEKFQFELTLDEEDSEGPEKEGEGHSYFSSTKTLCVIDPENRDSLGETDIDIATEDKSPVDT
Sequence of Cytochrome P450 1A2 (Homo sapiens) (P05177 whole entry, looked up): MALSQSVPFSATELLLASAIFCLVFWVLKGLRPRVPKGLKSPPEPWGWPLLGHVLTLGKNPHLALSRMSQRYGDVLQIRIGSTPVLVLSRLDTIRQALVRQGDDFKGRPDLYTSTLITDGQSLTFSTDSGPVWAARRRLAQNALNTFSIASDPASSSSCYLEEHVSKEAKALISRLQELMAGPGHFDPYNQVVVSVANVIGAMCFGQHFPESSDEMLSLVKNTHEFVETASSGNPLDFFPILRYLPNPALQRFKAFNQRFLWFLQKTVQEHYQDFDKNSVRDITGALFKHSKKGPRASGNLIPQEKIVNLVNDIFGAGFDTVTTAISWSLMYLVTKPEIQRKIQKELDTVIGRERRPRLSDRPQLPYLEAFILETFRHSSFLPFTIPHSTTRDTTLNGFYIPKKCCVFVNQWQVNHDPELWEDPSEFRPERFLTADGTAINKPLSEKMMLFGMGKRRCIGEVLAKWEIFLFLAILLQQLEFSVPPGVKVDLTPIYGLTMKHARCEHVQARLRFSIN

For `COc1ccccc1CNc1ncncc1-c1ccoc1`, the Potency is > 11.4 µM (inactive) in [1], > 46 µM (inactive) in test [5] and > 46 µM (inactive) in test [6]. Further, the results for the activity change, negative = inhibition in [2], in test [3] and in test [11] were -6.36% (inactive), -22.1% (inactive) and 9.08% (inactive), respectively. Besides, in [4], the activity, negative = inhibition was -4.03% (inactive). Moreover, the molecule was classed as inactive in test [7], in [9] and in [10]. The Potency result in test [8] and in test [12] was “inactive” in each case. Moreover, the max response is -3.49% in [11] (setting [15]) and 5.8% in test [11] (setting [16]).
Take `CS(=O)(=O)N1CCC[C@@]2(CCN(c3ccccc3)C2)C1`: the Potency in test [1] was > 11.4 µM (inactive); in test [6], > 46 µM (inactive). The figures for the activity change, negative = inhibition in test [2], in test [3] and in [11] were -11.3% (inactive), -3.01% (inactive) and -16.2% (inactive), respectively. Besides, the activity, negative = inhibition in [4] is -2.15% (inactive). Also, the molecule was classed as inactive in test [7]. Besides, the Potency result in test [8] and in [12] was “inactive” in each case. Also, the results for the max response in test [11] (setting [15]) and in test [11] (setting [16]) were 2% and -14%, respectively.
For `COCC(=O)N1CCC2(CCCN(Cc3cc(C(F)(F)F)cc(C(F)(F)F)c3)C2)CC1`, in [1], the Potency is > 11.4 µM (inactive). Besides, the values for the activity change, negative = inhibition in test [2], in test [3] and in test [11] were -15.5% (inactive), -0.717% (inactive) and -0.278% (inactive), respectively. Further, in [4], the activity, negative = inhibition is 3.96% (inactive). Besides, the molecule was called inactive in test [7]. Besides, the Potency result in test [13], in [8] and in [12] was “inactive” each time. For the same molecule, the max response in test [11] (setting [15]) worked out at 26.3%; in test [11] (setting [16]), 28.3%.
With `CS(=O)(=O)N1CCC2(CC1)CN(C(=O)Nc1cccc(C#N)c1)C2`, the Potency in test [1] was > 11.4 µM (inactive); in test [6] it was > 46 µM (inactive). The activity change, negative = inhibition in [2] is -6.48% (inactive); in [3] it was 14.4% (inactive). The Potency result in test [14], in test [13], in test [8] and in test [12] was “inactive” throughout. The activity, negative = inhibition in test [4] was -5.8% (inactive). In addition, the call in [7] was inactive.
